Data on five molecules can be found in PubChem BioAssay (NCATS).

Unmarked numbers belong to inactive results. Inconclusive results are not listed. The source made the active and inactive calls. Calls follow the shape of the dose curve; as a rule, active = well fitted curve in the direction sought with a large enough effect; inconclusive = small, poorly fitted or top-dose-only effect, or another doubt; inactive = no such curve, though single readings can be large; an effect the other way counts as inactive or inconclusive.

The nature of assay [1]: OV-KATE Cancer Cell Toxicity qHTS against the NCATS CANVASS Library (AID 1347345). Also: potency is read from the fitted curve at half-maximal effect. As to activity change, negative = cytotoxicity: % is scaled to controls: 0 for no effect and ±100 for the full control effect. In a few lines: (§1)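 Following a 4 h pre-incubation of 1000 seeded cells, compounds were pinned in an 11-pnt dilution series and left for 72 h; viability then came from CellTiter-Glo.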
Assay [2] in a line: HPAF-II Cancer Cell Toxicity qHTS against the NCATS CANVASS Library (AID 1347346). Also: nearly all actives have a fitted effect of over 55% in size. Also: potency is read from the fitted curve at half-maximal effect. As to activity change, negative = cytotoxicity: series mostly up to about 38 µM; % is scaled to controls: 0 for no effect and ±100 for the full control effect. Summed up:
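Cytotoxicity read-out was CellTiter-Glo luminescence after 72 h at 37 degrees C exposure of HPAF-II cells (1000/well) to compounds in an 11-point titration.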
On the technique in general: qHTS replaces the single test concentration by a dilution series.

Assay [3] is described as follows: OV-SAHO Cancer Cell Toxicity qHTS against the NCATS CANVASS Library (AID 1347348). Also: nearly all actives have a fitted effect of over 55% in size. Also: potency is read from the fitted curve at half-maximal effect. As to activity change, negative = cytotoxicity: series mostly up to about 38 µM; % is scaled to controls: 0 for no effect and ±100 for the full control effect. In a few lines:
as §1

Assay [4] is described as follows: U-118MG Cancer Cell Toxicity qHTS against the NCATS CANVASS Library (AID 1347351). Also: potency is read from the fitted curve at half-maximal effect. As to activity change, negative = cytotoxicity: series mostly up to about 38 µM; % is scaled to controls: 0 for no effect and ±100 for the full control effect. Summed up:
as §1

Assay [5] can be described thus: HPAF-II 24hr Apoptosis Induction qHTS against the NCATS CANVASS Library (AID 1347356). Also: 0% is about no effect. Summed up:
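Caspase-Glo 3/7 luminescence, read after 15 min room-temperature development, measures apoptosis in HPAF-II cells treated 24 h at 37 degrees C with an 11-point concentration series; 500 cells/well; doxorubicin control.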

Assay [6] in a line: HPAF-II 12hr Apoptosis Induction qHTS against the NCATS CANVASS Library (AID 1347358). Also: 0% is about no effect. In a few lines:
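Caspase-3/7 activation by DEVD-substrate luminescence (Caspase-Glo 3/7, 15 min, room temperature) after a 12-hour compound exposure in 11 concentrations, of HPAF-II pancreatic cells seeded at 500/well in DMEM with 10% FBS.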

Assay [7] can be described thus: HEK293 24hr Apoptosis Induction qHTS against the NCATS CANVASS Library (AID 1347359). Also: 0% is about no effect. Summed up:
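HEK293 cells, 500 per well, exposed to an 11-point compound series for 24 hours at 37 degrees C. Caspase 3/7 activity read by Caspase-Glo luminescence (DEVD substrate) after 15 min at room temperature.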

Assay [8] in a line: HPAF-II 18hr Apoptosis Induction qHTS against the NCATS CANVASS Library (AID 1347360). Also: 0% is about no effect. Summed up: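 Apoptosis was scored as caspase-3/7 activity in HPAF-II pancreatic cancer cells treated 18 hours with an 11-point concentration series.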
Assay [9] has as its target Luciferin 4-monooxygenase (Photinus pyralis) (UniProt P08659). The assay can be described thus: Firefly luciferase counterscreen qHTS: Assay Interference Panel against the NCATS CANVASS Library (AID 1347363). Also: series mostly up to about 57 µM; 0% is about no effect. Summed up: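 Purified P. pyralis luciferase (0.04 ug/mL, 4x reagent) added to Tris-acetate buffer with 0.013 mM D-luciferin, 0.013 mM ATP and 13.3 mM Mg-acetate; compounds preincubated 15 min, then luminescence read after 5 min, RT.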
Background: Counterscreens check selectivity or assay interference.

Assay [10] can be described thus: qHTS for ATAD5 Agonist screened against the NCATS CANVASS Library (AID 1347367).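 Also: luciferase reporter driven by ATAD5 which rises upon DNA damage; 0% is about no effect.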 Summed up: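 Step one plated reporter cells and let them acclimate 5hr. Step two pinned compounds with MMS as positive and 0.46% DMSO as negative control. After 16hr incubation, fluorescence viability then luminescence were read.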
The nature of assay [11]: MCF7 Cancer Cell Toxicity qHTS against the NCATS CANVASS Library (AID 1347369). Also: potency is read from the fitted curve at half-maximal effect. Summed up:
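Cytotoxicity is measured by ATP content: MCF7 cells at 500 per well receive an 11-point compound series and, after 72 hr at 37C, are lysed with CellTiterGlo for luminescence.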

Assay [12] can be described thus: qHTS for ATAD5 Antagonist screened against the NCATS CANVASS Library (AID 1347370). Also: nearly all actives have a fitted effect of over 65% in size. Also: potency is read from the fitted curve at half-maximal effect. In a few lines: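 Compounds (11-point) co-dosed with 10 µM 5-FUrd for 16 h at 37 °C onto HEK293T-ATAD5 luciferase reporter cells. Viability measured by CellTiter-Fluor fluorescence, then ATAD5 reporter signal by luminescence.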
Assay [13] in a line: J3T Cancer Cell Toxicity qHTS against the NCATS CANVASS Library (AID 1347371). Also: potency is read from the fitted curve at half-maximal effect. Summed up:
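Cytotoxicity read as CellTiterGlo ATP luminescence after 72 h incubation (37C, 5% CO2) of J3T canine glioma cells (500/well) with an 11-point compound series.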

The target of assay [14] is Nuclear receptor subfamily 1 group I member 3 (Homo sapiens) (UniProt Q14994). The assay can be described thus: qHTS for Constitutive Androstane Receptor (CAR) Agonist screened against the NCATS CANVASS Library (AID 1347373).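 Also: every well also contained 1.5 µM PK11195 alongside the test compound; 0% is about no effect.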 In a few lines:
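Agonist mode with 1.5uM PK11195 present: compounds for 24hr on HepG2-hCAR-CYP2B6 cells. CellTiter-Fluor fluorescence (ex 405, em 540 nm) gives viability; ONE-Glo luminescence reports CAR activation.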

Assay [15] can be described thus: 10-beta competent E. coli microbial cell viability qHTS against the NCATS CANVASS Library (AID 1347376). Also: series mostly up to about 46 µM; 0% is about no effect. In a few lines: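 Read-out: BacTiter-Glo ATP luminescence, taken 20 min after reagent addition. Beforehand, 10-beta competent E. coli at 0.2 OD had been incubated overnight at 37C with compounds at 11 concentrations.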
Assay [16] in a line: qHTS for H2AX Agonists against the NCATS CANVASS Library (AID 1347378).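 Also: phospho-H2AX S139 level in CHO-K1 lysates by TR-FRET emission ratio; 0% is about no effect.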 Summed up:
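Following overnight seeding, CHO-K1 cells are incubated with a concentration series of compound for 3 hr at 37C (final DMSO 0.76%). Cells are then lysed, detection antibodies added, and emission ratio 665/620 nm recorded after 24 hr at room temperature.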

Assay [17] is described as follows: qHTS for Inflammasome Signaling Inhibitors: IL-1-beta AlphaLISA screen against the NCATS CANVASS Library (AID 1347379).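 Also: human THP-1 cells primed with LPS then triggered with ATP.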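 As to activity change, negative = inhibition: secreted IL-1B measured as AlphaLISA emission at 615 nm; % is scaled to controls: 0 for no effect and ±100 for the full control effect; lower signal means less IL-1B release which is the wanted effect.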 In a few lines: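 Secreted IL-1B from human THP-1 cells quantified by AlphaLISA 16 hr after compound addition (final up to 57.5 uM). A 1 hr compound pretreatment preceded inflammasome activation with 250 ng/mL LPS plus 1.25 mM ATP (final).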

Assay [18] can be described thus: Cytotoxicity qHTS for assessment of Hepg2 cells membrane integrity screened against the NCATS CANVASS Library (AID 1347387). In a few lines:
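Membrane damage quantified as fluorescent LDH-release signal (ex 560, em 590 nm) in HepG2 cells treated 5 hr at 37C. qHTS format, 11 concentrations spanning 0.59 nM - 46 uM final, cells plated at 2000 per well the night before.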

Assay [19] is described as follows: Vero-766 cells viability qHTS against the NCATS CANVASS Library: Counterscreen for Zika virus inhibition assay (AID 1347394). Also: nearly all actives have a fitted effect of over 60% in size. Also: potency is read from the fitted curve at half-maximal effect. In a few lines: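 This cytotoxicity counterscreen uses African green monkey Vero 766 cells in the absence of Zika virus. Compounds are incubated with cells for 72 h, and ATP-based luminescence reports viability.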
Assay [20] can be described thus: Viability qHTS for inhibitors of the SERCaMP assay screened against the NCATS CANVASS Library (AID 1347400). Also: nearly all actives have a fitted effect of over 70% in size. Also: potency is read from the fitted curve at half-maximal effect. In a few lines: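 CellTiter-Glo luminescence measured cytotoxicity after 48 h at 37C of compound treatment (11-point series). Cells were SH-SY5Y-GLuc SERCaMP MJH297 derivatives, seeded at 1000 per well 4 h beforehand.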

Sequence of Nuclear receptor subfamily 1 group I member 3 (Homo sapiens) (Q14994 whole entry, looked up): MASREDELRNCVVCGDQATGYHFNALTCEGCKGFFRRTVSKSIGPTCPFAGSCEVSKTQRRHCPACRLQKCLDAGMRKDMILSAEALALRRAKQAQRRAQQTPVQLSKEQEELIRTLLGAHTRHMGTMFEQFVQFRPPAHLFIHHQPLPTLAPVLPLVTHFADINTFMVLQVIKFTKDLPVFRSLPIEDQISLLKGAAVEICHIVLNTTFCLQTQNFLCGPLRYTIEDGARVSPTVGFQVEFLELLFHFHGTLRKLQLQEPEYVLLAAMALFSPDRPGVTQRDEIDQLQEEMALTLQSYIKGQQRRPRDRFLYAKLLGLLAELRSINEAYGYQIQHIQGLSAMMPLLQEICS
Sequence of Luciferin 4-monooxygenase (Photinus pyralis) (P08659 whole entry, looked up): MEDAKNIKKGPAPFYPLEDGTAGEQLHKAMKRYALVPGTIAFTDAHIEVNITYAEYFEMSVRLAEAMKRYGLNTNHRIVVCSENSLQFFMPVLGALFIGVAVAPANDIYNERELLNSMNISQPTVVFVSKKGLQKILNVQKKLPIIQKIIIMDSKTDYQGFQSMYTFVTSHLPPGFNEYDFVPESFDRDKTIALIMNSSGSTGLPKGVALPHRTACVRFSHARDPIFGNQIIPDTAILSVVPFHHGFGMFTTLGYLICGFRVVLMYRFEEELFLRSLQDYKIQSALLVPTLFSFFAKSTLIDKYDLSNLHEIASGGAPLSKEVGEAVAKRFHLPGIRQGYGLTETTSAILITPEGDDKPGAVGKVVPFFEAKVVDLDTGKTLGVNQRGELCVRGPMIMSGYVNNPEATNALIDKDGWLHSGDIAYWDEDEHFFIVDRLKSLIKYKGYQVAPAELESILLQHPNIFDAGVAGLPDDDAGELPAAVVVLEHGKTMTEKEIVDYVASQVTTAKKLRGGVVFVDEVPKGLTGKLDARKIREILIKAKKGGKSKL

`C=C1C[C@@]23C=CC(=O)[C@@](C)(CCC(=O)Nc4c(O)ccc(C(=O)O)c4O)C2C[C@@H]1CC3` (some centres not stated): the Potency result in assay [1], in [2], in assay [3], in [4], in [6] and in [7] was “inactive” throughout. Also, the Potency result in assay [8], in assay [9], in assay [10], in assay [11], in assay [12] and in assay [13] was “inactive” throughout. The Potency entry in [16], in assay [17], in [19] and in assay [20] was “inactive” each time. The call in assay [5], in [14], in [15] and in [18] was inactive.
Take `CC(=O)[C@@H]1[C@@H](O)C[C@H]2[C@]3(C)CC[C@H]4C(C)(C)CCC[C@]4(CO)[C@H]3C[C@H]3OC(=O)[C@@H]1[C@@]32C`: the Potency result in [1], in [2], in [3], in assay [4], in assay [6] and in assay [7] was “inactive” throughout. For the same molecule, the Potency result in assay [8], in assay [9], in [10], in assay [11], in assay [12] and in [13] was “inactive” each time. Also, the Potency entry in assay [16], in assay [17], in [19] and in assay [20] was “inactive” each time. Also, the outcome in assay [5], in assay [14], in assay [15] and in assay [18] was inactive.
Regarding `COc1ccc([C@@H]2c3cc(OC)c(OC)cc3C(=O)[C@H](C)C2C)cc1OC` (some centres not stated), the activity change, negative = cytotoxicity in assay [1] was -0.626% [at 7.64 µM]; in [2] it was 3.84% [at 7.64 µM]; in [3] it was -3.3% [at 7.64 µM]; in assay [4] it was 3.5% [at 7.64 µM]; in assay [11], -14.7% [at 9.17 µM]; in assay [20], 9.45% [at 18.4 µM]. Also, the caspase activation was 1.81% [at 9.19 µM] in assay [5], 2.3% [at 9.19 µM] in [6] and 1.74% [at 9.19 µM] in assay [8]. Moreover, the activation in assay [7] is 3.39% [at 9.19 µM]; in assay [10], -0.416% [at 9.19 µM]; in [14] it was 1.07% [at 9.19 µM]; in [16], -1.51% [at 15.3 µM]. The activity change, negative = inhibition is 4.08% [at 11.5 µM] in assay [9] and -23.2% [at 9.19 µM] in assay [12]. Further, the outcome in assay [13] is “inactive [at 9.19 µM]”; in assay [17] it was “inactive [at 11.5 µM]”. Further, the cytotoxicity (LDH release) in assay [18] was 0.689 [at 9.19 µM]. Besides, the activity change, negative = cytotoxic in [19] is -18.3% [at 9.19 µM].
As to `CN1CC[C@]2(c3cccc4c3N[C@@H]3N(C)CC[C@]43[C@@]34CCN(C)[C@@H]3Nc3ccccc34)c3ccccc3N[C@H]12`, the Potency in assay [1] was 14.9 µM (active); in assay [2], 18.8 µM (active); in assay [3] it was 18.8 µM (active); in [4], 7.49 µM (active); in assay [11] it was 9.31 µM (active); in assay [13], 7.43 µM (active). In addition, the figures for the Potency in [17], in assay [19] and in assay [20] were 24.3 µM (active), 26.3 µM (active) and 15.2 µM (active), respectively. The result in assay [5], in assay [14], in [15] and in assay [18] was inactive. Also, the Potency result in assay [6], in assay [7], in assay [8], in assay [9], in assay [10] and in [12] was “inactive” each time. Also, the Potency entry in assay [16] is “inactive”.
On to `C=C(C)C(=O)O[C@H]1C[C@H](C)[C@@H](OC(C)=O)CC[C@@]2(C)O[C@@H]2[C@H]2OC(=O)C(COC(C)=O)=C12`, for which the Potency in [1] is 4.2 µM (active); in assay [2], 11.9 µM (active); in assay [3], 2.36 µM (active); in assay [11] it was 23.4 µM (active); in assay [12], 16.6 µM (active); in assay [13] it was 6.62 µM (active). Moreover, the Potency in assay [17] was 9.68 µM (active); in assay [20], 9.57 µM (active). Besides, the Potency entry in assay [9] and in assay [16] was “inactive” in each case. The molecule was called inactive in assay [14], in [15] and in [18].
